This passage reports growth inhibition results from PubChem BioAssay (NCI).

About 79,000 compounds went through this panel and 15% of them were active in at least one assay; those are over-represented in the sample as a whole. Values without a mark were called inactive. Calls of active or inactive are those of the source. Rule as the data show it: active = growth inhibition above about 70%; inactive = the rest.

Test [1] is described as follows: NCI Yeast Anticancer Drug Screen. Data for the rad50 strain (AID 155).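 Also: 0% = growth of vehicle-only cultures of the same strain.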 The following applies: S. cerevisiae rad50 strain growth inhibition, hits give high values. In a few lines:
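Inhibition values express reduced yeast growth in compound-treated cultures relative to vehicle-treated controls.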

The nature of test [2]: NCI Yeast Anticancer Drug Screen. Data for the mec2-1 strain (AID 157). The following applies: S. cerevisiae mec2-1 strain, hits give high values. In a few lines:
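Each compound was tested on mec2-1 yeast, a strain altered in DNA damage repair or cell cycle control. Growth inhibition is reported relative to vehicle.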

Test [3] in a line: NCI Yeast Anticancer Drug Screen. Data for the sgs1 mgt1 strain (AID 161).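 Also: 0% = growth of cultures given vehicle only.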 As to conditions: S. cerevisiae sgs1 mgt1 strain, hits give high values. In a few lines:
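Genetically altered yeast, compound exposure, growth inhibition relative to vehicle.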

Test [4] in a line: NCI Yeast Anticancer Drug Screen. Data for the cln2 rad14 strain (AID 165).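 Also: 0% = growth equal to vehicle treated cultures.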 The following applies: S. cerevisiae cln2 rad14 strain, hits give high values. The essentials:
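Test compounds were added to cln2 rad14 yeast cultures; inhibition of growth was then determined by comparison with vehicle treatment.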

Test [5] can be described thus: NCI Yeast Anticancer Drug Screen. Data for the bub3 strain (AID 167). The following applies: S. cerevisiae bub3 mutant strain, hits give high values. In a few lines:
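Steps: expose the mutant yeast strain to compound; grow alongside vehicle-treated cultures; measure growth; express inhibition against the vehicle cultures.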

A short description of test [6]: NCI Yeast Anticancer Drug Screen. Data for the mlh1 rad18 strain (AID 175). The following applies: S. cerevisiae mlh1 rad18 strain growth inhibition, hits give high values. The essentials:
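Inhibition values reflect reduced growth of mutant yeast versus vehicle-treated controls following compound exposure; the mutations affect DNA damage repair.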

Setting [7] is: at 5.0 µM (retest, dose inferred, filed as 0.5).
Where [8] appears, read: at 50.0 µM (retest, dose inferred, filed as 5.0).

With `CCOc1ccccc1C(=O)OCc1ccccc1`, the growth inhibition in test [1] (setting [7]) is -7%; in test [1] (setting [8]) it was 8%; in test [1] (at 50.0 µM) it was 10.1%; in test [2] (setting [7]), -9%; in test [2] (setting [8]) it was 4%; in test [2] (at 50.0 µM), 0.65%. Besides, the growth inhibition in test [3] (setting [7]) is -1%; in test [3] (setting [8]), 19%; in test [3] (at 50.0 µM) it was 18.9%; in test [4] (setting [7]) it was 23%; in test [4] (setting [8]) it was -22%; in test [4] (at 50.0 µM), 15.2%. Besides, the growth inhibition is 4% in test [5] (setting [7]); -20% in test [5] (setting [8]); 6.2% in test [5] (at 50.0 µM); -19% in test [6] (setting [7]); 21% in test [6] (setting [8]); 1.55% in test [6] (at 50.0 µM).

Take `CCCCCCCn1ccnc1NCCCCCCCCCCNc1nccn1CCCCCCC`: the growth inhibition in test [1] (setting [7]) was -3%; in test [1] (setting [8]), 98% (active); in test [1] (at 50.0 µM) it was 99.3% (active); in test [2] (setting [7]), -5%; in test [2] (setting [8]), 98% (active); in test [2] (at 50.0 µM), 99.6% (active). Besides, the growth inhibition in test [3] (setting [7]) was -6%; in test [3] (setting [8]), 99% (active); in test [3] (at 50.0 µM), 47.4%; in test [4] (setting [7]), -4%; in test [4] (setting [8]) it was 98% (active); in test [4] (at 50.0 µM), 93.9% (active). The growth inhibition in test [5] (setting [7]) was 1%; in test [5] (setting [8]) it was 98% (active); in test [5] (at 50.0 µM) it was 94.5% (active); in test [6] (setting [7]) it was -1%; in test [6] (setting [8]), 98% (active); in test [6] (at 50.0 µM), 98.9% (active).

Take `O=C(C[n+]1cccc2ccccc21)c1ccc(-c2ccc(C(=O)C[n+]3cccc4ccccc43)cc2)cc1`: the growth inhibition in test [1] (setting [7]) is 3%; in test [1] (setting [8]) it was 32%; in test [1] (at 50.0 µM) it was 62.2%; in test [2] (setting [7]), 50%; in test [2] (setting [8]), 23%; in test [2] (at 50.0 µM), 50%. In addition, the growth inhibition in test [3] (setting [7]) was 2%; in test [3] (setting [8]) it was 36%; in test [3] (at 50.0 µM) it was 46.5%; in test [4] (setting [7]), 2%; in test [4] (setting [8]), 24%; in test [4] (at 50.0 µM), 31.9%. Moreover, the growth inhibition in test [5] (setting [7]) was 1%; in test [5] (setting [8]), 44%; in test [5] (at 50.0 µM), 45.6%; in test [6] (setting [7]), 4%; in test [6] (setting [8]), 53%; in test [6] (at 50.0 µM), 86.3% (active).

As to `CC(CCCOC(c1ccccc1)(c1ccccc1)c1ccccc1)OC(=O)Nc1ccccc1` (configuration not stated), the growth inhibition in test [1] (setting [7]) is 85% (active); in test [1] (setting [8]), 85% (active); in test [1] (at 50.0 µM), 83.9% (active); in test [2] (setting [7]), 81% (active); in test [2] (setting [8]), 81% (active); in test [2] (at 50.0 µM), 85.8% (active). For the same compound, the growth inhibition in test [3] (setting [7]) is 63%; in test [3] (setting [8]), 63%; in test [3] (at 50.0 µM), 84% (active); in test [4] (setting [7]) it was 92% (active); in test [4] (setting [8]), 92% (active); in test [4] (at 50.0 µM) it was 83% (active). Besides, the growth inhibition is 69% in test [5] (setting [7]); 69% in test [5] (setting [8]); 79.7% (active) in test [5] (at 50.0 µM); 93% (active) in test [6] (setting [7]); 93% (active) in test [6] (setting [8]); 81.5% (active) in test [6] (at 50.0 µM).

For the compound `NCCCC(=O)NC(Cc1cnc[nH]1)C(=O)O` (configuration not stated), the growth inhibition in test [1] (setting [7]) was 0%; in test [1] (setting [8]), -5%; in test [1] (at 50.0 µM) it was -1.3%; in test [2] (setting [7]), -6%; in test [2] (setting [8]), -4%; in test [2] (at 50.0 µM), 29.4%. The growth inhibition is 1% in test [3] (setting [7]); -11% in test [3] (setting [8]); 11.8% in test [3] (at 50.0 µM); 1% in test [4] (setting [7]); -2% in test [4] (setting [8]); 32.5% in test [4] (at 50.0 µM). Also, the growth inhibition in test [5] (setting [7]) is -4%; in test [5] (setting [8]), -1%; in test [5] (at 50.0 µM) it was 2.75%; in test [6] (setting [7]), -11%; in test [6] (setting [8]), -37%; in test [6] (at 50.0 µM), -6.45%.

Consider `CC1CCC(C(C)C2C(O)CC3C4CCC5CC(O)CCC5(C)C4CCC32C)NC1` (configuration not stated), for which the growth inhibition is 3% in test [1] (setting [7]); 98% (active) in test [1] (setting [8]); 91.8% (active) in test [1] (at 50.0 µM); 1% in test [2] (setting [7]); 96% (active) in test [2] (setting [8]); 82.2% (active) in test [2] (at 50.0 µM). Moreover, the growth inhibition in test [3] (setting [7]) is 6%; in test [3] (setting [8]), 97% (active); in test [3] (at 50.0 µM) it was 93.2% (active); in test [4] (setting [7]), -4%; in test [4] (setting [8]), 96% (active); in test [4] (at 50.0 µM) it was 90% (active). The growth inhibition in test [5] (setting [7]) is 2%; in test [5] (setting [8]), 95% (active); in test [5] (at 50.0 µM), 90% (active); in test [6] (setting [7]) it was 4%; in test [6] (setting [8]) it was 97% (active); in test [6] (at 50.0 µM), 92.9% (active).

For `O=C(NNc1ccccc1)c1ccc([N+](=O)[O-])cc1`, the growth inhibition was 31% in test [1] (setting [7]); 95% (active) in test [1] (setting [8]); 99% (active) in test [1] (at 50.0 µM); 10% in test [2] (setting [7]); 96% (active) in test [2] (setting [8]); 99.2% (active) in test [2] (at 50.0 µM). In addition, the growth inhibition in test [3] (setting [7]) was 34%; in test [3] (setting [8]), 97% (active); in test [3] (at 50.0 µM), 99% (active); in test [4] (setting [7]) it was 20%; in test [4] (setting [8]), 96% (active); in test [4] (at 50.0 µM), 92% (active). The growth inhibition in test [5] (setting [7]) is 25%; in test [5] (setting [8]) it was 96% (active); in test [5] (at 50.0 µM) it was 99.6% (active); in test [6] (setting [7]), 32%; in test [6] (setting [8]), 97% (active); in test [6] (at 50.0 µM), 98.7% (active).

Turning to `C/C(=N/O)C1CC(CCC2([N+](=O)[O-])CCC(C)(O)C(/C(C)=N/O)C2)([N+](=O)[O-])CCC1(C)O` (configuration not stated), the growth inhibition is 0% in test [1] (setting [7]); -8% in test [1] (setting [8]); 12.7% in test [1] (at 50.0 µM); 3% in test [2] (setting [7]); -1% in test [2] (setting [8]); 11.3% in test [2] (at 50.0 µM). Also, the growth inhibition in test [3] (setting [7]) is -1%; in test [3] (setting [8]), -4%; in test [3] (at 50.0 µM), -7.15%; in test [4] (setting [7]), 5%; in test [4] (setting [8]) it was -12%; in test [4] (at 50.0 µM) it was 15.3%. In addition, the growth inhibition in test [5] (setting [7]) is 3%; in test [5] (setting [8]), -2%; in test [5] (at 50.0 µM), 90.5% (active); in test [6] (setting [7]), 1%; in test [6] (setting [8]), 0%; in test [6] (at 50.0 µM), 19.9%.

Turning to `O=CNc1ccc(Oc2ccc(NC=O)cc2)cc1`, the growth inhibition in test [1] (setting [7]) is -1%; in test [1] (setting [8]), -18%; in test [1] (at 50.0 µM), 3.6%; in test [2] (setting [7]) it was -18%; in test [2] (setting [8]), -19%; in test [2] (at 50.0 µM), 6.75%. Moreover, the growth inhibition is 1% in test [3] (setting [7]); 1% in test [3] (setting [8]); 1.45% in test [3] (at 50.0 µM); -1% in test [4] (setting [7]); 7% in test [4] (setting [8]); 61.3% in test [4] (at 50.0 µM). Moreover, the growth inhibition in test [5] (setting [7]) is -2%; in test [5] (setting [8]), -15%; in test [5] (at 50.0 µM) it was -6.45%; in test [6] (setting [7]), 17%; in test [6] (setting [8]), -5%; in test [6] (at 50.0 µM), 30.6%.
